Screening data: PubChem BioAssay, National Center for Advancing Translational Sciences (NCATS)
NPSR antag = neuropeptide S receptor (human) antagonism, cAMP; CHO-NPSR cells, cAMP TR-FRET, antagonist mode; Potency, µM (highest dose often 38.3 µM), hits mostly inhibitors; hit rate 1% among 220,000; AID 1461; note: nearly all actives have a fitted effect of over 50% in size
Target sequence (Q6W5P4 whole entry, looked up): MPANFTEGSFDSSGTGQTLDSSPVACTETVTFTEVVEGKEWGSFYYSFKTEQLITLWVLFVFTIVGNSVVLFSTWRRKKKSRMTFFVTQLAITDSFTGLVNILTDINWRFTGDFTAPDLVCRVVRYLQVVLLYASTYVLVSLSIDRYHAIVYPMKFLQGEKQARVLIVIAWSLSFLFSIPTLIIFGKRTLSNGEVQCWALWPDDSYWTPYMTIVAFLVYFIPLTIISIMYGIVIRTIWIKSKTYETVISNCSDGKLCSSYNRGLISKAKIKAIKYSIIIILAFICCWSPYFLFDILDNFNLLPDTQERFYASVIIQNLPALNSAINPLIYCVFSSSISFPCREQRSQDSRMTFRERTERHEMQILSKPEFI
VP16 counter = Gal4-VP16 reporter inhibition counter-screen | Drosophila S2 Gal4-VP16 UAS-luciferase, luminescence, 20 h | Potency, µM (highest dose often 53.6 µM), actives largely listed as inhibitors | hit rate 3.5% among 310,000 | AID 2546;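 note: Gal4-VP16 expression switched on by copper sulfate through the metallothionein promoter; nearly all actives have a fitted effect of over 50% in size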
B2AR arrestin = recruits beta-arrestin to the human beta2-adrenergic receptor. P07550. beta-arrestin recruitment to beta2AR, cell-based reporter. Potency, µM (highest dose often 46.1 µM), hits mostly activators. hit rate 0.02% among 330,000; note: nearly all actives have a fitted effect of over 65% in size
RORg inh = ROR gamma (mouse) transcription inhibition; Potency, µM (highest dose often 53.6 µM), usual class: inhibitors; Drosophila S2 Gal4-RORgamma UAS-luciferase reporter, 20 h; hit rate 5.4% among 310,000; note: nearly all actives have a fitted effect of over 60% in size
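Stably transfected Drosophila Schneider cells are the test system, with ROR gamma fused to Gal4 and luciferase under UAS control; luminescence is read after 20 hr of 700 uM copper sulfate induction at ambient temperature.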
Hits are given with their value; 0 = inactive; ? = inconclusive; - = not tested or not shown; [ ] = another dose, or the depositor's remark. An excerpt weighted towards active compounds, which were near 5.7% of everything screened. Calls come from the whole dose curve; as a rule, active = well fitted curve in the direction sought with a large enough effect; inconclusive = small, poorly fitted or top-dose-only effect, or another doubt; inactive = no such curve, though single readings can be large; an effect the other way counts as inactive or inconclusive.

SMILES	NPSR antag	VP16 counter	B2AR arrestin	RORg inh
COc1ccc(-c2noc(CCCC(=O)NCC3CCCO3)n2)cc1 (stereo not given)	-	?	0	?
Cc1ccc(NC(=S)N2CCCCCC2)c(C)c1	-	18µM	0	?
CC(C)CCC[C@@H](C)[C@H]1CC[C@H]2[C@@H]3CC=C4C[C@@H](O)CC[C@]4(C)[C@H]3CC[C@]12C	-	0	-	0
CCCN1CNC(=S)N(c2cccc(C)c2)C1	0	0	0	11µM
CCC1CCCCN1C(=O)c1cc(COc2ccc(-n3cncn3)cc2)on1 (stereo not given)	-	?	0	?
COc1ccccc1N(CC(=O)NCc1ccccc1)C(=O)CCC(=O)Nc1nccs1	-	0	0	0
CCCCOc1ccc(-c2n[nH]c(=S)n2Cc2ccccc2)cc1	-	?	0	1.6µM
Cc1cccc2sc(NC(=O)CNS(=O)(=O)c3ccc(Br)s3)nc12	0	0	0	11.2µM
C/C(=N\NC(=O)Cc1ccc(Cl)cc1)c1ccccc1O	-	0.316µM	0	0.282µM
COc1ccccc1-n1c(-c2ccc(Cl)cc2)c[nH]c1=S	0	7.1µM	0	2.8µM
CNC(=O)NC(=O)COC(=O)CCCSc1nc2ccccc2s1	0	?	0	?
Oc1ccccc1-c1cc(-c2ccco2)[nH]n1	0	?	0	?
CCCOc1ccc(/C=N/Nc2ccccc2[N+](=O)[O-])c(O)c1	0	?	0	7.1µM
CCN(CC)C(=O)COc1ccc(/C(C)=N/Nc2ncc(Cl)cc2Cl)cc1	0	?	0	6.31µM
Cc1cc(Cl)nc(-n2nc(C)cc2C)n1	0	13µM	0	3.5µM
Cn1c(C23CC4CC(CC(C4)C2)C3)n[nH]c1=S	0	8.9µM	0	5µM
Cc1nc(N/N=C\c2ccc3c(c2)OCO3)sc1C	-	?	0	0[1.91 µM]
CCOC(=O)CNc1oc(-c2ccccc2)nc1-c1ccccc1	-	0	-	0
CCC1CSC(Nc2ccc(C(=O)/C=C/c3ccc(Oc4ccccc4)cc3)cc2)=N1 (stereo not given)	0	?	0	16µM
O=C(Oc1ccnc2cc(Cl)ccc12)N1CCCCCC1	0	12.6µM	0	0
Cc1cccc(C(=O)Nc2ccc(S(=O)(=O)Nc3nc(C)cc(C)n3)cc2)c1	-	0	0	0
O=C1OC(C2=CCCCC2)=NC12CC2	-	0[10 µM]	-	0[10 µM]
CCOc1ccccc1-c1ccc(C(=O)O)s1	-	0	-	0
CCCCn1nc(CC(=O)NCCN(CC)CC)c2ccccc2c1=O	0	0	0	0
Cc1ccnc(NC(=O)/C=C/c2ccccc2Cl)c1	0	5.6µM	0	3.5µM
SMILES	NPSR antag	VP16 counter	B2AR arrestin	RORg inh
N=C1SC(c2ccccc2)C(=O)N1c1ncc(Cc2ccccc2Cl)s1 (stereo not given)	?	1.3µM	0	1.4µM
Cc1cccc(NS(=O)(=O)c2cc3c(cc2C)NC(=O)CO3)c1	-	0	0	0
CCOc1ccc(Nc2cc(C)nc(-n3nc(C)cc3C)n2)cc1	?	0.89µM	0	0.16µM
CCCOc1ccc(C(=O)Nc2ccc(N3CCN(C(=O)c4ccco4)CC3)cc2)cc1	-	?	0	?
Nc1nc(N)nc(-c2cc(O)ccc2O)n1	-	-	0	-
Cc1cc(C)nc(NC(=O)c2ccc(COc3ccccc3Cl)cc2)c1	0	0	0	0
CC(C(=O)NCc1ccccc1Cl)N1C(=O)c2ccccc2C1=O (stereo not given)	-	0	0	0
COc1ncc2nc(-c3ccc(F)cc3)c(=O)n(C[C@H]3CCCO3)c2n1	-	0	-	0
Cc1ccccc1NC(=O)/C=C/c1ccc([N+](=O)[O-])s1	0	3.2µM	0	4.5µM
O=S(=O)(O)CCCS(=O)(=O)O	-	0	-	0
COc1ccccc1/C=C/C=N/n1c(-c2cc(-c3ccccc3)n[nH]2)n[nH]c1=S	0	0	0	?
COc1ccc(C)cc1Nc1n[n+](-c2ccccc2)c(-c2ccc(OC)c(OC)c2OC)s1	-	0	0	?
CC(=O)Nc1cccc(NC(=O)c2ccc(C)c([N+](=O)[O-])c2)c1	0	0	0	0
COc1ccccc1CC1S/C(=N/N=C/c2ccco2)NC1=O (stereo not given)	0	7.1µM	0	2.2µM
COc1ccc(C2CC(=O)N3CN(Cc4ccco4)CSC3=C2C#N)cc1 (stereo not given)	0	0	0	0
O=C(Cc1cccs1)NNC(=S)NC(=O)c1ccc(F)c(F)c1	0	5.62µM	0	6.31µM
C=CCn1c(CSCc2ccc(F)cc2)n[nH]c1=S	-	3.55µM	0	3.16µM
Cc1cccc(-n2ccnc2CN2CCC(CO)(Cc3ccccc3)CC2)c1	0	0	0	16µM
COc1ccccc1CNc1cc(-c2ccccc2Cl)ncn1	-	0	-	0
O=C(NC(=S)NCCN1CCOCC1)c1cccc(Cl)c1	0	?	0	11µM
CCC(CC)c1nnc(NC(=O)c2cccc(S(=O)(=O)N3CCc4ccccc43)c2)s1	0	?	0	16µM
O=C(NCc1ccccn1)C(=O)Nc1nc(-c2ccccc2)cs1	0	?	0	10µM
O=C(NC(=S)N1CCN(Cc2ccc3c(c2)OCO3)CC1)c1cccc(Br)c1	0	0.631µM	0	0.562µM
C=CCn1c(-c2ccc(F)cc2)n[nH]c1=S	0	?	0	7.94µM
O=C(Nc1nnc(-c2ccccc2Cl)o1)c1nc2ccccc2s1	0	?	0	1.1µM
SMILES	NPSR antag	VP16 counter	B2AR arrestin	RORg inh
COC(=O)N/N=C/c1cc(N=Nc2ccccc2Cl)ccc1O	0	16µM	0	4µM
COc1ccc(S(=O)(=O)/N=C2\C=C(Nc3ccc(O)cc3)C(=O)c3ccccc32)cc1	-	5.62µM	0	10µM
COc1ccc(CC/C(C)=N\NC(N)=O)cc1	0	0	0	0
CC(=O)Nc1ccccc1NC(=O)C/C(C)=N/NC(=O)c1ccc([N+](=O)[O-])c(Cl)c1	0	0	0	?
COc1ccccc1NC(=O)c1sc(NC(=O)c2ccco2)c(C#N)c1C	0	0	0	0
CN(CC1COc2ccccc2O1)C(=S)NC1CCCCC1 (stereo not given)	0	?	0	13µM
